# From PubChem BioAssay (EPA / NIEHS)
# Active and inactive are the calls of the source. The calls were made as follows: active = hit-call score of the fitted dose curve at least 0.9, where 1 is the maximum; inactive = score below 0.9.
# Columns and labels:
# Settings in all cases: mRNA level, 48 h; actives raise or lower the signal
# CYP2E1 (gene 1571) = experiment: LTEA_HepaRG_CYP2E1: Life Technologies and Expression Analysis (LTEA) Assay for CYP2E1 using HepaRG (AID 2283485)
# Summary of the method: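 HepaRG cells in serum-free induction medium exposed 48 h to test chemicals, 8 half-log concentrations up to 100 uM in 0.5% DMSO, duplicate. CYP2E1 mRNA by qRT-PCR, normalized to ACTB, GAPDH, POLR2A; bidirectional fit versus DMSO.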
# CYP4A11 (gene 1579) = experiment: LTEA_HepaRG_CYP4A11: Life Technologies and Expression Analysis (LTEA) Assay for CYP4A11 using HepaRG (AID 2283486)
# Summary of the method: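 Differentiated HepaRG cells, 48 h after plating, exposed in duplicate for 48 h to 8 half-log concentrations up to 100 uM in 0.5% DMSO in serum-free induction medium. CYP4A11 mRNA measured by TaqMan qRT-PCR, normalized to ACTB, GAPDH and POLR2A.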
# [1] = read-out: Cytochrome P450 3A4 (Homo sapiens) (UniProt P08684); experiment: LTEA_HepaRG_CYP3A4: Life Technologies and Expression Analysis (LTEA) Assay for CYP3A4 using HepaRG (AID 2283487)
# Summary of the method: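 CYP3A4 transcript measured by TaqMan qRT-PCR and normalized to three housekeeping genes after 48 h chemical exposure of human HepaRG cells. Top concentration 100 uM, half-log steps, 0.5% DMSO vehicle; gain or loss fitted against DMSO baseline.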
# [2] = read-out: DNA damage-inducible transcript 3 (DDIT3), DDIT3 (gene 1649); experiment: LTEA_HepaRG_DDIT3: Life Technologies and Expression Analysis (LTEA) Assay for DNA damage-inducible transcript 3 (DDIT3) using HepaRG (AID 2283488)
# Summary of the method: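 Differentiated human HepaRG cells in serum-free induction medium were exposed in duplicate for 48 h to 8 concentrations (top 100 uM, half-log steps, 0.5% DMSO). DDIT3 mRNA measured by TaqMan qRT-PCR, normalized to ACTB/GAPDH/POLR2A; bidirectional fit versus DMSO.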
# [3] = read-out: Pro-epidermal growth factor (Homo sapiens) (UniProt P01133); experiment: LTEA_HepaRG_EGF: Life Technologies and Expression Analysis (LTEA) Assay for Epidermal growth factor (EGF) using HepaRG (AID 2283489)
# Summary of the method: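 HepaRG cells (~100,000/well, 48 h pre-culture) exposed in duplicate for 48 h in serum-free induction medium to 8 half-log concentrations up to 100 uM in 0.5% DMSO. EGF mRNA by qRT-PCR, normalized to ACTB/GAPDH/POLR2A; bidirectional fit versus DMSO.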
# [4] = read-out: Early growth response protein 1 (EGR1) transcription factor, EGR1 (gene 1958); experiment: LTEA_HepaRG_EGR1: Life Technologies and Expression Analysis (LTEA) Assay for Early growth response protein 1 (EGR1) transcription factor using HepaRG (AID 2283490)
# Summary of the method: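 Differentiated HepaRG cells in serum-free induction medium exposed 48 hours, duplicate, to 8 half-log concentrations up to 100 uM in 0.5% DMSO. EGR1 mRNA measured by TaqMan qRT-PCR, normalized to ACTB, GAPDH, POLR2A; bidirectional fit versus DMSO.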
# [5] = read-out: Ezrin (EZR), EZR (gene 7430); experiment: LTEA_HepaRG_EZR: Life Technologies and Expression Analysis (LTEA) Assay for Ezrin (EZR) using HepaRG (AID 2283491)
# Summary of the method: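 HepaRG, 48 h chemical exposure, 8-pt half-log series from 100 uM, 0.5% DMSO vehicle, duplicates. Read-out: EZR mRNA by TaqMan qRT-PCR (Fluidigm array), housekeeping-normalized; bidirectional curve fit vs DMSO baseline.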
# [6] = read-out: Cytochrome P450 3A7 (Homo sapiens) (UniProt P24462); experiment: LTEA_HepaRG_CYP3A7: Life Technologies and Expression Analysis (LTEA) Assay for CYP3A7 using HepaRG (AID 2283492)
# Summary of the method: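 Differentiated HepaRG cells in serum-free induction medium exposed 48 h in duplicate to 8-point half-log series from 100 uM top in 0.5% DMSO. CYP3A7 mRNA by qRT-PCR, normalized to ACTB/GAPDH/POLR2A, bidirectional fit versus DMSO.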
# CYP3A5 (gene 1577) = experiment: LTEA_HepaRG_CYP3A5: Life Technologies and Expression Analysis (LTEA) Assay for CYP3A5 using HepaRG (AID 2283493)
# Summary of the method: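 Differentiated HepaRG cells in serum-free induction medium were dosed 48 h with test chemicals (8-point half-log series, top 100 uM, 0.5% DMSO, duplicate). CYP3A5 mRNA measured by qRT-PCR, normalized to ACTB, GAPDH, POLR2A; bidirectional fit versus DMSO.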
# [7] = read-out: Fatty Acid-Binding Protein 1 (FABP1), FABP1 (gene 2168); experiment: LTEA_HepaRG_FABP1: Life Technologies and Expression Analysis (LTEA) Assay for Fatty Acid-Binding Protein 1 (FABP1) using HepaRG (AID 2283494)
# Summary of the method: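 Differentiated human HepaRG cells exposed 48 h in serum-free induction medium to eight half-log concentrations up to 100 uM (0.5% DMSO), duplicate. FABP1 mRNA by qRT-PCR, normalised to ACTB, GAPDH, POLR2A; bidirectional fitting against DMSO.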
# [8] = read-out: Cytochrome P450 4A22 (Homo sapiens) (UniProt Q5TCH4); experiment: LTEA_HepaRG_CYP4A22: Life Technologies and Expression Analysis (LTEA) Assay for Cytochrome P450 4A22 (CYP4A22) using HepaRG (AID 2283495)
# Summary of the method: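 Differentiated HepaRG cells in serum-free induction medium exposed 48 h in duplicate to eight half-log concentrations up to 100 uM in 0.5% DMSO. CYP4A22 mRNA quantified by TaqMan qRT-PCR, normalized to ACTB, GAPDH and POLR2A; bidirectional fit versus DMSO.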
# [9] = read-out: Cytochrome P450 7A1 (Homo sapiens) (UniProt P22680); experiment: LTEA_HepaRG_CYP7A1: Life Technologies and Expression Analysis (LTEA) Assay for Cytochrome P450 7A1 (CYP7A1) using HepaRG (AID 2283496)
# Summary of the method: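 Gene expression endpoint in human HepaRG liver cells treated for 48 h with test chemicals (up to 100 uM, 0.5% DMSO). Values come from bidirectional concentration-response fitting versus DMSO.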
# [10] = read-out: Glutathione S-Transferase (GSTA2), GSTA2 (gene 2939); experiment: LTEA_HepaRG_GSTA2: Life Technologies and Expression Analysis (LTEA) Assay for Glutathione S-Transferase (GSTA2) using HepaRG (AID 2283497)
# Summary of the method: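 Differentiated human HepaRG cells were exposed in duplicate for 48 h in serum-free induction medium, 8 points from 100 uM top in half-log steps, 0.5% DMSO. GSTA2 mRNA was measured by TaqMan qRT-PCR, normalized to ACTB, GAPDH and POLR2A; bidirectional fit versus DMSO.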
# [11] = read-out: Glutamate-cysteine ligase catalytic (GCLC), GCLC (gene 2729); experiment: LTEA_HepaRG_GCLC: Life Technologies and Expression Analysis (LTEA) Assay for Glutamate-cysteine ligase catalytic (GCLC) using HepaRG (AID 2283498)
# Summary of the method: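 Differentiated HepaRG cells exposed 48 h in serum-free induction medium, eight-point half-log series topping at 100 uM in 0.5% DMSO, duplicates. GCLC mRNA by qRT-PCR normalized to ACTB, GAPDH and POLR2A, fitted bidirectionally versus DMSO.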
# [12] = read-out: growth arrest and DNA damage 45 (GADD45G), GADD45G (gene 10912); experiment: LTEA_HepaRG_GADD45G: Life Technologies and Expression Analysis (LTEA) Assay for growth arrest and DNA damage 45 (GADD45G) using HepaRG (AID 2283499)
# Summary of the method: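 Differentiated human HepaRG cells, 48 h post-plating, exposed 48 h in serum-free induction medium to 8 half-log concentrations (top 100 uM, 0.5% DMSO) in duplicate. GADD45G mRNA measured by Fluidigm TaqMan qRT-PCR, normalized to ACTB, GAPDH, POLR2A; bidirectional fit versus DMSO.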
# [13] = read-out: Glutamate-cysteine ligase regulatory (GCLM), GCLM (gene 2730); experiment: LTEA_HepaRG_GCLM: Life Technologies and Expression Analysis (LTEA) Assay for Glutamate-cysteine ligase regulatory (GCLM) using HepaRG (AID 2283500)
# Summary of the method: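 Differentiated human HepaRG cells exposed 48 h in serum-free induction medium to 8-point half-log concentrations (top 100 uM, 0.5% DMSO), in duplicate. GCLM mRNA quantified by qRT-PCR, normalized to ACTB, GAPDH, POLR2A; bidirectional fitting versus DMSO.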
# [14] = read-out: Glutathione S-transferase M3 (GSTM3), GSTM3 (gene 2947); experiment: LTEA_HepaRG_GSTM3: Life Technologies and Expression Analysis (LTEA) Assay for Glutathione S-transferase M3 (GSTM3) using HepaRG (AID 2283501)
# Summary of the method: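 Differentiated human HepaRG cells were exposed in duplicate for 48 h in serum-free induction medium, 8 points from 100 uM top in half-log steps, 0.5% DMSO. GSTM3 mRNA was measured by TaqMan qRT-PCR, normalized to ACTB, GAPDH and POLR2A; bidirectional fit versus DMSO.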
# [15] = read-out: Heat shock 70 kDa protein 1 (HSPA1A), gene 3303; experiment: LTEA_HepaRG_HSPA1A: Life Technologies and Expression Analysis (LTEA) Assay for Heat shock 70 kDa protein 1 (HSPA1A) using HepaRG (AID 2283502)
# Summary of the method: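 Differentiated human HepaRG cells in serum-free induction medium were exposed in duplicate for 48 h to eight concentrations (top 100 uM, half-log steps, 0.5% DMSO). HSPA1A mRNA was quantified by qRT-PCR, normalized to ACTB, GAPDH and POLR2A, and fitted bidirectionally against DMSO.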
# [16] = read-out: Hypoxia-inducible factor 1-alpha (Homo sapiens) (UniProt Q16665); experiment: LTEA_HepaRG_HIF1A: Life Technologies and Expression Analysis (LTEA) Assay for Hypoxia-inducible factor 1 (HIF1A) Trancription factor using HepaRG (AID 2283503)
# Summary of the method: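 HepaRG, 48 h exposure, 8-pt half-log series from 100 uM, 0.5% DMSO vehicle, duplicates. Readout: HIF1A transcript by qRT-PCR (Fluidigm array), housekeeping-normalised. Bidirectional curve fit vs DMSO baseline.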
# [17] = read-out: 3-Hydroxy-3-Methylglutaryl-CoA Synthase 2 (HMGCS2), HMGCS2 (gene 3158); experiment: LTEA_HepaRG_HMGCS2: Life Technologies and Expression Analysis (LTEA) Assay for 3-Hydroxy-3-Methylglutaryl-CoA Synthase 2 (HMGCS2) using HepaRG (AID 2283504)
# Summary of the method: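 Human HepaRG cells in serum-free induction medium were exposed in duplicate for 48 h to 8-point half-log series from 100 uM top in 0.5% DMSO. HMGCS2 mRNA measured by TaqMan qRT-PCR, normalised to ACTB, GAPDH, POLR2A; bidirectional fit versus DMSO.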
# Chain of Hypoxia-inducible factor 1-alpha (Homo sapiens) (Q16665 whole entry, looked up): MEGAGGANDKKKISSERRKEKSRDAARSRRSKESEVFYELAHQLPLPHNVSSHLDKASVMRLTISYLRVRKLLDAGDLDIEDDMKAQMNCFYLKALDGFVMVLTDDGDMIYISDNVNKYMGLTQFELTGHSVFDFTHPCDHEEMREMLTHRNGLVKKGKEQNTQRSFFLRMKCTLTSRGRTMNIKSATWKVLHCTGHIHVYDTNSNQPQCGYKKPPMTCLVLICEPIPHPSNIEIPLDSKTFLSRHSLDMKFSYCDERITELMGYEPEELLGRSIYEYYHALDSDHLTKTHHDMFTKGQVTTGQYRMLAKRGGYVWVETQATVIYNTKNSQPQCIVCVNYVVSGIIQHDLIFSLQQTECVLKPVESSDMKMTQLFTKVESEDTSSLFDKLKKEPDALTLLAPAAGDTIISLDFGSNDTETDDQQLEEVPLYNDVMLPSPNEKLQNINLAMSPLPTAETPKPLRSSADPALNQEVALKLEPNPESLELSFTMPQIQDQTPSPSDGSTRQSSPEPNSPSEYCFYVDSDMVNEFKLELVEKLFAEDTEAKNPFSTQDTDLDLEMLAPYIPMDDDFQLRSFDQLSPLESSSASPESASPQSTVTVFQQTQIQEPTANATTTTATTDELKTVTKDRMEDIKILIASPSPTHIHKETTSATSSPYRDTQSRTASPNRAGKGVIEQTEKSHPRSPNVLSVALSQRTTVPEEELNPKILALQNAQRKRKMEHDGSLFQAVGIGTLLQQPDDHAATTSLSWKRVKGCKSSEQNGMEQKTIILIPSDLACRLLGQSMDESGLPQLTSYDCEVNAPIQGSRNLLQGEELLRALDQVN
# Chain of Cytochrome P450 3A7 (Homo sapiens) (P24462 whole entry, looked up): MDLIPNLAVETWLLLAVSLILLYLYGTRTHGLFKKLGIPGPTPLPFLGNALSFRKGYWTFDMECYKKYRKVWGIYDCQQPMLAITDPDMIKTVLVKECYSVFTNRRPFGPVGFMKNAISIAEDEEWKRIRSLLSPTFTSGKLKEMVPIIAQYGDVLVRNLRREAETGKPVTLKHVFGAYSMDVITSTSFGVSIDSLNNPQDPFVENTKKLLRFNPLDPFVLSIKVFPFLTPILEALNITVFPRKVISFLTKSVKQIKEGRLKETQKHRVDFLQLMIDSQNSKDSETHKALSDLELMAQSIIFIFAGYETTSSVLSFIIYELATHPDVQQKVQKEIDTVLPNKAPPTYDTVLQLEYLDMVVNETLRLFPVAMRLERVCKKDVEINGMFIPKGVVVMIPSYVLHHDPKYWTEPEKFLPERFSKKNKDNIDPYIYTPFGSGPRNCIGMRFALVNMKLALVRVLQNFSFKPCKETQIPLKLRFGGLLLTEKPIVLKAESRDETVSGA
# Chain of Cytochrome P450 3A4 (Homo sapiens) (P08684 whole entry, looked up): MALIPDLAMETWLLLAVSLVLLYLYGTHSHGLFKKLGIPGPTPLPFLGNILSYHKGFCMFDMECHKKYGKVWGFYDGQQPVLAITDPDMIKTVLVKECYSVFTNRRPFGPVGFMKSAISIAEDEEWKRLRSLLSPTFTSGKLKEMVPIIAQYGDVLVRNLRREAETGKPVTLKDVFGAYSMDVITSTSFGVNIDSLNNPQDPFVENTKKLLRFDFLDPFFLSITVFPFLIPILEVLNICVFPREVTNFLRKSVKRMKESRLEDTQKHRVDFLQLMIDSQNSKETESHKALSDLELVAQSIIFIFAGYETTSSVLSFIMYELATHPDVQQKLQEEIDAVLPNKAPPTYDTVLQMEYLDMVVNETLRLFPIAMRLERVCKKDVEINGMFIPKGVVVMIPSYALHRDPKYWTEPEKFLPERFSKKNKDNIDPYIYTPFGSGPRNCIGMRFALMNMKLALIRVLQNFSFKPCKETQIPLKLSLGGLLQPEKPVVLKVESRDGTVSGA
structure (smiles),measurement,setting,value
ClC(Cl)=C(c1ccc(Cl)cc1)c1ccc(Cl)cc1,AC50,CYP2E1 (gene 1571),50.7 µM (active)
same,outcome,CYP4A11 (gene 1579),inactive
same,AC50,[1],7.4 µM (active)
same,outcome,[2],inactive
same,outcome,[3],inactive
same,outcome,[4],inactive
same,outcome,[5],inactive
same,AC50,[6],8.96 µM (active)
same,outcome,CYP3A5 (gene 1577),inactive
same,AC50,[7],50 µM (active)
same,outcome,[8],inactive
same,outcome,[9],inactive
same,outcome,[10],inactive
same,outcome,[11],inactive
same,outcome,[12],inactive
same,outcome,[13],inactive
same,outcome,[14],inactive
same,outcome,[15],inactive
same,outcome,[16],inactive
Nn1cnnc1,outcome,CYP2E1 (gene 1571),inactive
same,outcome,CYP4A11 (gene 1579),inactive
same,outcome,[1],inactive
same,outcome,[2],inactive
same,outcome,[3],inactive
same,outcome,[4],inactive
same,outcome,[5],inactive
same,outcome,[6],inactive
same,outcome,CYP3A5 (gene 1577),inactive
same,outcome,[7],inactive
same,outcome,[8],inactive
same,outcome,[9],inactive
same,outcome,[10],inactive
same,outcome,[11],inactive
same,outcome,[12],inactive
same,outcome,[13],inactive
same,outcome,[14],inactive
same,outcome,[15],inactive
same,outcome,[16],inactive
same,outcome,[17],inactive
CN(C)c1nc(=O)n(C2CCCCC2)c(=O)n1C,outcome,CYP2E1 (gene 1571),inactive
same,outcome,CYP4A11 (gene 1579),inactive
same,AC50,[1],50 µM (active)
same,outcome,[2],inactive
same,outcome,[3],inactive
same,outcome,[4],inactive
same,outcome,[5],inactive
same,AC50,[6],28.6 µM (active)
same,outcome,CYP3A5 (gene 1577),inactive
same,outcome,[7],inactive
same,outcome,[8],inactive
same,outcome,[9],inactive
same,outcome,[10],inactive
same,outcome,[11],inactive
same,outcome,[12],inactive
same,outcome,[13],inactive
same,outcome,[14],inactive
same,outcome,[15],inactive
same,outcome,[16],inactive
same,outcome,[17],inactive
